High-throughput results as filed in PubChem.
Compounds with a hit are over-represented: about 2.5% of the library has one in this group of screens.
CRFBP-R2 agonist – agonists of CRF-BP/CRF-R2 complex, primary screen, cell-based, HEK293, calcium dye fluorescence, uHTS | CRF-binding protein / CRF receptor 2 complex (human) | calcium dye fluorescence (FLIPR); percent of saturating CRF peptide response | activation, % at 13.2 µM | hit rate 0.46% among 350,000 | AID 588473, 2011;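 active = activation of at least 50%, plus an integration ratio under a set limit after plate pattern correction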;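 also: plate controls were neutral control wells without compound for no effect and CRF at EC100 for full effect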
H9c2 protect – cardioprotection against H2O2-induced cell death, primary screen, uHTS, H9c2 cells, ATPLite luminescence; H9c2 cardiomyocytes, H2O2 injury protection, 2 h; protection from H2O2 cell death, % at 20 µM; hit rate 0.63% among 360,000; AID 588492, 2011;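 active = compounds giving at least 50% protection of heart cells from peroxide-induced death in the single-dose screen, raw or plate-pattern-corrected value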;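 also: 0% = DMSO wells with peroxide and 100% = DMSO wells without peroxide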
H9c2 TAG inh – inhibitors of triacylglycerol accumulation, primary screen, cell-based, uHTS, fluorescence, H9c2; inhibition, % at 12.5 µM; hit rate 0.66% among 230,000; AID 651582, 2012; H9c2 cells, Nile Red lipid (TAG) fluorescence; cells loaded with 200 µM oleic acid;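 active = pattern-corrected inhibition of lipid staining of at least 50% with the nuclear-stain viability signal not falling by more than 50%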;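 also: 0% = DMSO wells and 100% = triacsin C control wells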
SKN-1 inh – suppressors of acrylamide-induced Pgst-4::GFP reporter in worms, primary screen, SKN-1 inhibitor project, whole organism, uHTS, GFP/RFP fluorescence ratio, strain VP596; C. elegans VP596 Pgst-4::GFP/RFP ratio, 24 h; inhibition, % at 21.8 µM; hit rate 0.49% among 360,000; AID 624304, 2012;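 active = interference check ratio from 0.5 to 1.5 plus GFP to RFP signal ratio inhibition reaching or exceeding a fixed threshold, cut at about 30% in these data, passing the limit was not always enough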
hiPSC survival – enhancers of single-cell hiPSC survival, primary screen, ATPlite luminescence | hit rate 0.044% among 360,000 | 100% = ROCK inhibitor wells, 0% = DMSO | survival enhancement, % at 20 µM; in the data active = survival enhancement above about 18%;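 also: cells exposed to compounds for 16 hours before the ATP read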
CRFR2-BP antag – antagonists of CRF-BP/CRF-R2 complex, primary screen, cell-based, HEK293, calcium dye fluorescence, uHTS; CRF-induced calcium fluorescence; inhibition, % at 11.8 µM; hit rate 0.59% among 350,000;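 active = inhibition of the ligand-induced calcium signal above about 50% at the single tested concentration, limit read from the data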
The depositor's hits bear a star; x = no result given.

SMILES	CRFBP-R2 agonist	H9c2 protect	H9c2 TAG inh	SKN-1 inh	hiPSC survival	CRFR2-BP antag
Cc1ccc(NC(=O)C2(C)CCN2C(=O)Cc2ccccc2Cl)cc1C (stereo not drawn)	x	-2.9	9.7	3.5	2.0	x
Cc1c(-n2c(CN3C(=O)c4ccccc4C3=O)nc3ccccc3c2=O)c(=O)n(-c2ccccc2)n1C	-1.2	1.7	x	39.5*	-1.1	-13.8
O=C(O)C1CC(=O)N(CCOc2ccccc2)C1 (stereo not drawn)	7.6	-12.2	x	-16.7	-0.7	63.1*
COc1ccc(-c2csc(-c3ccc(C(=O)O)cc3)n2)cc1	-2.3	-0.5	x	4.2	2.5	18.1
O=C(NNC(=S)Nc1ccc(Br)cc1)c1cccnc1	-1.1	-2.4	x	2.4	-0.7	0.1
CC(C)C[C@H]1CNC(=S)N1CC1CCCN1C[C@H](CC(C)C)N1C[C@H](Cc2ccccc2)N(CC2CCCCCC2)C1=S (stereo partly drawn)	0.8	-5.4	-10.7	-5.8	-4.2	-1.9
CCCCCCN1C[C@@H](O)[C@H](n2cc(C3CC3)nn2)C[C@@H]1c1ccc(C)cc1	1.6	-16.5	-5.6	10.6	0.1	1.6
CC(C)N1CCc2c(sc(NC(=O)CCc3ccccc3)c2C(N)=O)C1	62.4*	4.1	-0.3	5.6	-0.4	-70.5
CCOC(=O)N1CCC(N2Cc3cccc(C(=O)Nc4ccc(F)cc4)c3C2=O)CC1	0.6	18.9	32.8	11.3	-0.4	8.5
FCCCOc1ccc(-c2nccc(-c3ccccn3)n2)cc1	-0.3	-2.0	x	65.6*	-0.4	18.7
COc1ccc(C(=O)Nc2cccc(OC(=O)c3ccc(C)c(C)c3)c2)cc1	4.9	-13.5	43.6	41.7*	-2.0	6.3
Cc1ccc(S(=O)(=O)Nc2ccc3ccccc3c2[N+](=O)[O-])cc1	-8.7	-5.9	-0.6	-9.0	0.5	90.2*
COc1ccc(C(C)(C)NC(=O)C2CCC(=O)N(C3CCCC3)C2)cc1OC (stereo not drawn)	0.3	-3.2	7.3	5.3	-0.1	1.0
CCN(CC)C(=O)c1cccc(-c2csc(C(O)c3ccc(F)c(OC)c3)n2)c1 (stereo not drawn)	x	-14.4	-11.1	9.2	1.5	x
c1ccc2c(c1)nc(Nc1ccc3c(c1)OCO3)c1nnnn12	1.5	55.5*	-7.8	-14.2	-3.4	-11.7
CCOc1ccc(/C=N/n2c(COc3ccccc3)n[nH]c2=S)cc1OC	-2.2	-8.8	x	16.4	0.1	16.9
O=C(CCc1nc2ccccc2c(=O)[nH]1)NNC(=O)c1cccc(Cl)c1	4.5	69.7*	1.1	2.2	-0.5	-14.3
O=C(C1CCCN1C(=O)c1cccs1)N1CCN(S(=O)(=O)c2ccc(F)cc2)CC1 (stereo not drawn)	-1.2	5.6	5.2	-1.2	-0.3	4.5
O=C1C(NS(=O)(=O)c2cccs2)=C(N2CCN(c3cccc(Cl)c3)CC2)C(=O)c2ccccc21	1.4	-18.2	50.4*	9.7	1.7	9.2
O=C(COC(=O)c1ccccc1SCC(=O)N1CCCC1)NCc1ccc(F)cc1	-1.3	-2.3	5.2	18.9	3.1	0.2
CSCCC(NS(=O)(=O)c1ccccc1)C(=O)OCc1cc(=O)oc2cc(O)ccc12 (stereo not drawn)	2.0	56.3*	2.4	14.8	-0.3	-0.1
Cc1ccccc1N=Cc1cccc(O)c1O	0.6	57.9*	x	6.9	-2.1	-3.8
Cc1ccc(-n2nnnc2CNC(=O)c2ccc([N+](=O)[O-])o2)cc1C	-0.5	-11.4	59.6	8.4	-0.4	0.1
CCOC(=O)c1cnc(-n2nc(C)cc2C)nc1Nc1ccc(OC)cc1	0.0	50.5*	x	3.4	4.8	5.8
COc1ccc(NC(=O)C[C@H]2C(=O)N(CCc3ccccc3)C[C@@H]2Cc2ccccc2)cc1	1.3	-1.3	5.0	9.2	-3.3	-8.1
SMILES	CRFBP-R2 agonist	H9c2 protect	H9c2 TAG inh	SKN-1 inh	hiPSC survival	CRFR2-BP antag
CC(C)C(Sc1nc(-c2ccccc2)cc(-c2ccccc2)c1C#N)C(=O)O (stereo not drawn)	0.1	-6.9	1.1	10.8	1.0	68.5*
COc1ccccc1N(CC(=O)NCCSc1ccccc1)S(=O)(=O)c1ccccc1	1.3	7.3	-8.3	3.3	0.1	8.6
CCc1cccc(CC)c1NC(=O)COC(=O)CC1c2ccccc2CCN1S(=O)(=O)c1ccc(F)cc1 (stereo not drawn)	-0.2	-0.5	x	0.7	0.5	15.1
O=C(Nc1cccc(Cl)c1)c1cc(S(=O)(=O)N2CCOCC2)cs1	1.0	-10.9	-3.7	8.9	-0.3	-34.2
COc1ccc(S(=O)(=O)N2CCOCC2)cc1NC(=O)CSc1n[nH]c(C(C)C)n1	1.9	-4.8	2.4	-9.8	-0.7	3.5
O=C(CCC(=O)N1CCOc2ccc(Cl)cc21)NCCCN1CCN(c2ccccc2F)CC1	0.4	10.9	-9.3	2.4	2.1	-13.4
CCN(CC)c1ccc(-c2sc(Nc3ccccc3)n[n+]2-c2ccc(F)cc2)cc1	7.4	-20.3	-24.4	0.1	-2.9	-19.3
Cn1c(NCc2ccco2)nc2c1c(=O)n(Cc1ccc(Cl)cc1)c(=O)n2C	1.0	51.2*	-38.4	8.7	-1.7	-22.3
Cc1ccccc1NC(=O)CCC(=O)N/N=C/c1ccncc1	-0.9	-0.1	-5.3	9.4	1.1	3.9
CC1=C/C(=N\NC(=S)Nc2cccnc2)CC(C)(C)C1	-3.9	5.6	53.3*	0.0	2.7	-14.5
COCCn1c(NCc2ccco2)nc2c1c(=O)[nH]c(=O)n2C	-1.2	-2.2	7.2	6.2	2.3	1.8
CCOC(=O)c1ccc(NC(=O)Cn2ncc(Cl)c(Cl)c2=O)cc1	-1.1	-30.6	54.6*	10.4	-3.9	0.2
CCCCCC1=C(C(=O)OC)C(C(=O)OCC)N(S(=O)(=O)C(F)(F)F)c2ccccc21 (stereo not drawn)	-2.3	-6.8	-14.5	3.4	1.5	14.5
CCCCC[C@H](C)N1C[C@H](COCc2ccccc2)Oc2cc(N3CC[C@@H](N(C)C)C3)ccc2S1(=O)=O	x	x	x	26.8	-1.2	x
OC(c1ccc(-c2ccccc2)cc1)c1ncc(-c2ccccc2)[nH]1 (stereo not drawn)	x	-11.8	-7.8	7.7	-1.7	x
